Over roughly 68,000 sequences, “fluorescence intensity (a.u.)” has its median near 9,100; the highest 2% begin near 16,000. The entries come from a sample that favours the highest values as a whole.

Sequence of OsWRKY34 (Q0JBA9 entry or part of it): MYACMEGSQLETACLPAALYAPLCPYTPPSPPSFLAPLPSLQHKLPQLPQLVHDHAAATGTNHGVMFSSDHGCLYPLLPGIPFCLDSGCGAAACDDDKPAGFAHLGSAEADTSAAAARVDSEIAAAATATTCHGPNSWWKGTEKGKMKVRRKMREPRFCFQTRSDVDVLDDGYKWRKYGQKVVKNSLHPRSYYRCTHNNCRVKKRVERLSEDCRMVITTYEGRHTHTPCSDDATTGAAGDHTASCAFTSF

The target in the test is OsWRKY34 (Oryza sativa, UniProt Q0JBA9 1-250). Put plainly: protein-binding microarray (RPBM); PBS, 2% BSA, 51.3 ng/ul salmon testes DNA, 50 uM zinc acetate, 200 nM TF, 25 C, 1 h; high values mean tight binding. The note with it: protein: recombinant; tags: N-terminal polyhistidine and DsRed monomer fusion (pET32a); label: CyDye5-dUTP incorporated in the synthesized complementary strand; 3' TTTTT single-stranded linker to array surface; dsDNA, one strand shown. The method in brief:
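Transcription factors were each fused at the N-terminus to a polyhistidine tag plus DsRed and expressed in E. coli BL21-CodonPlus before Ni–NTA purification. Binding to a double-stranded custom Agilent array was carried out with 200 nM protein at 25 °C for 1 h in PBS, 2% BSA, salmon testes DNA and 50 µM zinc acetate. The binding signal is per-feature fluorescence intensity, in arbitrary units, on an Axon 4000B scanner.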
“GGAGGGTGCGACAGCCCAATGTATCACTTGCGTTTGTATCCGGAGTCACCTAGTGCAG”: the binding signal was 8230 fluorescence intensity (a.u.).

In the case of “TTATCAAATATTCCATCCGTCTTTTTTGATATTTTAATTTCGGAGTCACCTAGTGCAG”, the binding signal was 9840 fluorescence intensity (a.u.).

With “GCCAGACCGCCACCGTCCGTTTCCACAACCGTGCCAGTGCCGGAGTCACCTAGTGCAG”, the binding signal is 10700 fluorescence intensity (a.u.).

For “TGTCAACCCGCGCCTCCGATTTCTCCAGCTTTTCTTTCCCCGGAGTCACCTAGTGCAG”, the binding signal is 12800 fluorescence intensity (a.u.).

For “ATAATCTCCACATGCATCGTCGCTGTATTTTTTGGTTTCACGGAGTCACCTAGTGCAG”, the binding signal is 8510 fluorescence intensity (a.u.). The same measure for “TGCTTTTGTATTTTTTTTGCTGTGTATATATCATAAACTTCGGAGTCACCTAGTGCAG”: 8550 fluorescence intensity (a.u.).

On to “ACTTTTTAAATATGTTTGACCGTTCGTCTTATTCAAAAACCGGAGTCACCTAGTGCAG”, for which the binding signal is 9990 fluorescence intensity (a.u.). As to “TGAGAAGCACCGCTCTCTCCTGCACCCGTCTCACGTGCACCGGAGTCACCTAGTGCAG”, the binding signal is 8300 fluorescence intensity (a.u.). The same measure for “GGATGGGCATGGAGGAGGTGCAGTGAGTGGAGCTGGAGGACGGAGTCACCTAGTGCAG”: 8730 fluorescence intensity (a.u.); for “GCTTAATTACATGGGAGAGGCTTTGTTTCTTGTTTATTTTCGGAGTCACCTAGTGCAG”: 8760 fluorescence intensity (a.u.); for “TCGTTGATTTTTGACATGATGTTTGACCATTCTTATTATTCGGAGTCACCTAGTGCAG”: 9750 fluorescence intensity (a.u.). The figure for “AACACTCACATCAAGTCATCAACCGACCTTGTCAAGTCAACGGAGTCACCTAGTGCAG” is 10600 fluorescence intensity (a.u.); for “GTCAGGTGGCGGCGGCGGCGGTGGTGGCGGTGGAGGTGGACGGAGTCACCTAGTGCAG” it is 14400 fluorescence intensity (a.u.); for “CTGCTCGGAGCACACACAACCACCACTCACCACCAACATGCGGAGTCACCTAGTGCAG” it is 9280 fluorescence intensity (a.u.). In the case of “GCCTGCTATTGTACCTGCTTTAATATAGCCAACCTACTATCGGAGTCACCTAGTGCAG”, the binding signal is 8330 fluorescence intensity (a.u.). The same measure for “ATCCCGGCCTGCTCTTGCGCTTTGACTTTTTGTAGAGTTTCGGAGTCACCTAGTGCAG”: 18200 fluorescence intensity (a.u.); for “ATCCCTCTGGTCGTCTCCTACCTCTCGGTTTCTTCACCCTCGGAGTCACCTAGTGCAG”: 14600 fluorescence intensity (a.u.); for “TATCCGGTTTTCTGGTTGAGGGGTATGAATTAGATTCGACCGGAGTCACCTAGTGCAG”: 10200 fluorescence intensity (a.u.). The same measure for “AACTGAATTGTTGGTTTTTTCGGTTTTCGGTTGTCAGTTCCGGAGTCACCTAGTGCAG”: 11900 fluorescence intensity (a.u.).

Take “TGTTTGCTGCTGCTGCTGCTCTGCTTTTCTCTTTTTTCTTCGGAGTCACCTAGTGCAG”: the binding signal is 9490 fluorescence intensity (a.u.). The figure for “GCGCGCGTCCCGTCACGTCTTTTCTCCTCGCCTATATGCCCGGAGTCACCTAGTGCAG” is 9050 fluorescence intensity (a.u.). The same measure for “TGGGGCTTCTGGTGTGCTCGGTGGTGTTCGCCGCGGCGGCCGGAGTCACCTAGTGCAG”: 14200 fluorescence intensity (a.u.); for “CAATTTCGAGCTTCGTATCAGCATATGCTATTCCCTATTGCGGAGTCACCTAGTGCAG”: 10500 fluorescence intensity (a.u.). Take “ACCATCCAGCGCGTAACCGATTCCCTGTACATTCGGCCGCCGGAGTCACCTAGTGCAG”: the binding signal is 9080 fluorescence intensity (a.u.). In the case of “TTCACCACCACCGCCACGGCCTCTGCCTCTCGCTCTCTCTCGGAGTCACCTAGTGCAG”, the binding signal is 10200 fluorescence intensity (a.u.).

In the case of “CGTTGACTTTTTCTTACATGTTTGACCATTCGTCTTATTTCGGAGTCACCTAGTGCAG”, the binding signal is 35300 fluorescence intensity (a.u.). Take “TGCCTGTAGTGGCGGTTGGGGATGCGGATAAGGCGAGGGGCGGAGTCACCTAGTGCAG”: the binding signal was 14500 fluorescence intensity (a.u.). The same measure for “TCGTCGTGTTCGTGTTTTTTTTCTTCCAATCTGCGCGCGTCGGAGTCACCTAGTGCAG”: 8990 fluorescence intensity (a.u.). The figure for “GGCTTCAGTATGAATTCTTACACAACCGTTGGTGTGCTACCGGAGTCACCTAGTGCAG” is 9250 fluorescence intensity (a.u.); for “CACTTCTATTGGTTCTTTGTCTGGGAGTAGCAGCATAAGTCGGAGTCACCTAGTGCAG” it is 8540 fluorescence intensity (a.u.). The figure for “TGATACCGTTGACTTTTCACATAACTTGGTCGTTCGTTTTCGGAGTCACCTAGTGCAG” is 34100 fluorescence intensity (a.u.).

In the case of “CTCGCCATCTCTGCCGCCGGTCCGCCGCCTCGCTCGCTCGCGGAGTCACCTAGTGCAG”, the binding signal is 9470 fluorescence intensity (a.u.).

“ACGTCCAAATCACATTATATCAGTTCCTGTTTGTAACCGCCGGAGTCACCTAGTGCAG”: the binding signal was 8550 fluorescence intensity (a.u.). The same measure for “GGCCGGCGGGTGGCCGGGTGGGGAGGAGGTCGGCAGGGCGCGGAGTCACCTAGTGCAG”: 9780 fluorescence intensity (a.u.). The same measure for “GGAGGGCGGTGGCGAGGGCGGCGGTGGCGCGGATGCTGGACGGAGTCACCTAGTGCAG”: 8960 fluorescence intensity (a.u.). The figure for “TCGCGTAGGGGAGGGGTGAAATATATTTTTTATGCCGGGCCGGAGTCACCTAGTGCAG” is 18000 fluorescence intensity (a.u.).

In the case of “GTAATTAACCAGAATTCAGGTTTTGTCAGTGCCACCATCACGGAGTCACCTAGTGCAG”, the binding signal is 9850 fluorescence intensity (a.u.). The figure for “TTCCCTCCATATTTTAATGTATGACGCCGTTGACTTTTTACGGAGTCACCTAGTGCAG” is 17700 fluorescence intensity (a.u.).

Turning to “CATATACTCCCTCCGTTTTTTAATAGATGACGCCGTTGACCGGAGTCACCTAGTGCAG”, the binding signal was 12300 fluorescence intensity (a.u.). As for “GTATGGTACAGCACATTTCTCTGTTCAAGTGTTCATTATGCGGAGTCACCTAGTGCAG”, the binding signal was 8610 fluorescence intensity (a.u.).

For the sequence “TGTTTGACACCGTTGACTTTTTAGCACATGTTTGACCGTTCGGAGTCACCTAGTGCAG”, the binding signal is 38000 fluorescence intensity (a.u.). The same measure for “TTGGGTGGGATTTAAACAGGGTATTAGTGGATAATGATGTCGGAGTCACCTAGTGCAG”: 9570 fluorescence intensity (a.u.); for “CAGTTTCATCCCTAGGTGGTGGTGGCGGTGCGTGGAGTGACGGAGTCACCTAGTGCAG”: 16600 fluorescence intensity (a.u.); for “GAGGATTGATTTGTTTTTTTTTTTTGGGGTTTTCTCTTCTCGGAGTCACCTAGTGCAG”: 16300 fluorescence intensity (a.u.).

Source of the values: publication PMC7819943, “Rice protein-binding microarrays: a tool to detect cis-acting elements near promoter regions in rice”.
